# Activity calls are given as the source filed them.
# How the values were obtained:
# [1] = tested on: Plasmodium falciparum Sir2 (PF13_0152, Sir2A); assay: pfSir2 binders on small-molecule microarrays, primary screen, biochemical, small-molecule microarray, 635 nm fluorescence (AID 1098); conditions: small-molecule microarray binding, fluorescence 635 nm; higher = more signal;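 further: score merges spot fluorescence intensity with its signal-to-noise ratio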
# [2] = small-molecule microarray binders of probe aDKK1, primary screen, biochemical, biotinylated probe, 635/667 nm fluorescence (AID 1099); conditions: higher = more signal;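 further: score merges 667nm spot fluorescence with signal to noise across triplicate slides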
# [3] = small-molecule microarray binders of probe aCHRDL2, primary screen, biochemical, biotinylated probe, 635/667 nm fluorescence (AID 1100); conditions: higher = more signal
# [4] = splicing luciferase reporter signal modulators, primary screen, spliceosome inhibition project, cell-based, HEK293, splice +/- reporter (AID 1101); conditions: luminescence, 24 h, higher = more signal, called active from +8 up or from −8 down;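 further: HEK293 cells carrying a splicing-competent luciferase reporter gene; test concentration not given here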
# [5] = target: Fibroblast growth factor 10 (Homo sapiens) (UniProt O15520); assay: FGF10 binders on small-molecule microarrays, primary screen, biochemical, small-molecule microarray, 635 nm fluorescence (AID 1102); conditions: FGF10 binding, fluorescence 635 nm, higher = more signal
# [6] = tested on: glycogen synthase kinase-3 (GSK3A per assay name; protocol says GSK3B); assay: GSK3 binders on small-molecule microarrays, primary screen, biochemical, small-molecule microarray, 635 nm fluorescence, GSK3A (AID 1103); conditions: small-molecule microarray binding, fluorescence 635 nm; higher = more signal; further: the record names both GSK3A and GSK3B
# [7] = target: Epidermal growth factor receptor (Homo sapiens) (UniProt P00533); assay: EGFR binders on small-molecule microarrays, primary screen, biochemical, small-molecule microarray, 635 nm fluorescence (AID 1104); conditions: EGFR binding, higher = more signal;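 further: score merges 667 nm emission intensity with spot signal to noise over triplicate slides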
# [8] = target: Follistatin-related protein 3 (Homo sapiens) (UniProt O95633); assay: FSTL3 binders on small-molecule microarrays, primary screen, biochemical, small-molecule microarray, 635 nm fluorescence (AID 1105); conditions: FSTL3 binding, higher = more signal;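 further: score merges emission near 667 nm and signal to noise per printed spot across three slides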
# [9] = target: Dickkopf-related protein 1 (Homo sapiens) (UniProt O94907); assay: DKK1 binders on small-molecule microarrays, primary screen, biochemical, small-molecule microarray, 635 nm fluorescence scan (AID 1106); conditions: DKK1 binding, higher = more signal;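 further: score merges emission near 667 nm with signal to noise over three replicate slides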
# [10] = tested on: Inhibin beta A chain (activin A); assay: INHBA (activin A) binders on microarrays, primary screen, biochemical, small-molecule microarray, 635 nm fluorescence scan (AID 1107); conditions: small-molecule microarray binding, higher = more signal;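 further: mouse activin A protein probed at 4.33 µg/mL on printed slides; score merges bound-protein fluorescence near 667 nm with spot signal-to-noise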
# [11] = tested on: Human papillomavirus type 1a protein E7 (residues 44-93); assay: HPV1a E7 fragment binders on microarrays, primary screen, biochemical, small-molecule microarray, residues 44-93, 635 nm fluorescence (AID 1108); conditions: small-molecule microarray binding, fluorescence 635 nm; higher = more signal;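 further: E7 fragment applied at 1 µg/mL in TBST for 1 h at 4 C; score combines spot fluorescence with its signal to noise ratio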
# [12] = modulators of HCV replicon luciferase signal, primary screen, HCV replication inhibitor project, Huh7 cells, luciferase reporter (AID 1109); conditions: 48 h, higher = more signal;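 further: huh7 hepatoma cells harbouring a luciferase neomycin HCV replicon reporter; luciferase luminescence as measure of HCV replicon replication; test concentration not given here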
# [13] = target: Left-right determination factor 2 (Homo sapiens) (UniProt O00292); assay: LEFTY2 binders on small-molecule microarrays, primary screen, biochemical, small-molecule microarray, 635 nm fluorescence scan (AID 1110); conditions: LEFTY2 binding, higher = more signal
# [14] = target: Calmodulin-1 (Homo sapiens) (UniProt P0DP23); assay: CALM1 binders on microarrays, EGTA buffer, profiling panel, biochemical, small-molecule microarray, Cy5-labelled CALM1 (AID 1111); conditions: Cy5-CALM1 binding fluorescence, higher = more signal;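 further: labelled calmodulin applied in Tris saline Tween buffer holding calcium plus EGTA and DTT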
# [15] = target: Calmodulin-1 (Homo sapiens) (UniProt P0DP23); assay: calcium-bound CALM1 binders on microarrays, profiling panel, artefact control for SMM control-protein annotation, biochemical, small-molecule microarray, Cy5-labelled CALM1, plus calcium (AID 1112); conditions: Cy5-CALM1 binding fluorescence, higher = more signal;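 further: score merges spot fluorescence with signal to noise from triplicate slides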
# [16] = small-molecule microarray binders of probe aWnt5a, primary screen, biochemical, biotinylated probe, 635/667 nm fluorescence (AID 1113); conditions: higher = more signal;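 further: score merges 667 nm fluorescence intensity with signal-to-noise per printed feature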
# [17] = small-molecule microarray binders of probe aShh, primary screen, biochemical, biotinylated probe, 635/667 nm fluorescence (AID 1114); conditions: higher = more signal;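 further: probe is biotin-labelled aShh protein from a stem cell growth factor screen; measures binding of labelled protein to compounds printed on the slide; score merges feature fluorescence at 667 nm with signal-to-noise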
# [18] = small-molecule microarray binders of probe aNog, primary screen, biochemical, biotinylated probe, 635/667 nm fluorescence (AID 1115); conditions: higher = more signal;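 further: probe is biotinylated aNog protein used at 0.15 µg/mL for 1 h at 4 C; z-score combines 667 nm fluorescence of each spot with its signal to noise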
# [19] = target: Torsin-1A-interacting protein 1 (Homo sapiens) (UniProt Q5JTV8); assay: LAP1 binders from COS7 cell lysate, primary screen, small-molecule microarray, 635/667 nm fluorescence (AID 1116); conditions: COS7-hLAP1 lysate binding, 635 nm fluorescence, higher = more signal
# [20] = target: Alpha-bungarotoxin (Bungarus multicinctus) (UniProt P60615); assay: alpha-bungarotoxin binders on microarray, profiling panel, artefact control for SMM control protein annotation, biochemical, small-molecule microarray, Alexa647 label, 635/667 nm fluorescence (AID 1117); conditions: alpha-BTX-A647 binding fluorescence, higher = more signal
# Alpha-bungarotoxin (Bungarus multicinctus), sequence (P60615 whole entry, looked up): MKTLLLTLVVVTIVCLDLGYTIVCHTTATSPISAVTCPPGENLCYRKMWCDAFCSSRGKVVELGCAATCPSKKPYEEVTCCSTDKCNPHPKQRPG
# Torsin-1A-interacting protein 1 (Homo sapiens), sequence (Q5JTV8 whole entry, looked up): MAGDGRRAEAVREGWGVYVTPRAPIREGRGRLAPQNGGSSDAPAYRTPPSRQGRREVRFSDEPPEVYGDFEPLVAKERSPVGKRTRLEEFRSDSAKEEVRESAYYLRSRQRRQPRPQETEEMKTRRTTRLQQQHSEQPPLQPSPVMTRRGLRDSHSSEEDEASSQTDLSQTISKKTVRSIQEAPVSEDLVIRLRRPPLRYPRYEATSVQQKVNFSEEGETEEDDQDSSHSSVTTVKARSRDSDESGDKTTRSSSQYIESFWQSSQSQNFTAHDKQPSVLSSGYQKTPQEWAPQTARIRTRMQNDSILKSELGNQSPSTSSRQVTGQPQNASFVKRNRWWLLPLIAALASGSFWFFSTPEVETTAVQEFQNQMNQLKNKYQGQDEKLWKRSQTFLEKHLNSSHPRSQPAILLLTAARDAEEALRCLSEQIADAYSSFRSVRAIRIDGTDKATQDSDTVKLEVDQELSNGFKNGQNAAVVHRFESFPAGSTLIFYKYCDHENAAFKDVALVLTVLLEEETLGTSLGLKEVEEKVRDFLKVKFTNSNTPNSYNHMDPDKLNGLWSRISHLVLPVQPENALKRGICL
# Fibroblast growth factor 10 (Homo sapiens), sequence (O15520 whole entry, looked up): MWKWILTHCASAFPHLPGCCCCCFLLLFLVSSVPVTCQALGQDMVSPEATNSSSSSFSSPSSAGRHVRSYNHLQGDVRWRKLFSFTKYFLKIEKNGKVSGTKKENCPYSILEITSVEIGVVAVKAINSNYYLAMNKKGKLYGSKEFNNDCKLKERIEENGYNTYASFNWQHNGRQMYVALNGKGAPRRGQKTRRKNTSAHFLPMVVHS
# Epidermal growth factor receptor (Homo sapiens), sequence (P00533 whole entry, looked up): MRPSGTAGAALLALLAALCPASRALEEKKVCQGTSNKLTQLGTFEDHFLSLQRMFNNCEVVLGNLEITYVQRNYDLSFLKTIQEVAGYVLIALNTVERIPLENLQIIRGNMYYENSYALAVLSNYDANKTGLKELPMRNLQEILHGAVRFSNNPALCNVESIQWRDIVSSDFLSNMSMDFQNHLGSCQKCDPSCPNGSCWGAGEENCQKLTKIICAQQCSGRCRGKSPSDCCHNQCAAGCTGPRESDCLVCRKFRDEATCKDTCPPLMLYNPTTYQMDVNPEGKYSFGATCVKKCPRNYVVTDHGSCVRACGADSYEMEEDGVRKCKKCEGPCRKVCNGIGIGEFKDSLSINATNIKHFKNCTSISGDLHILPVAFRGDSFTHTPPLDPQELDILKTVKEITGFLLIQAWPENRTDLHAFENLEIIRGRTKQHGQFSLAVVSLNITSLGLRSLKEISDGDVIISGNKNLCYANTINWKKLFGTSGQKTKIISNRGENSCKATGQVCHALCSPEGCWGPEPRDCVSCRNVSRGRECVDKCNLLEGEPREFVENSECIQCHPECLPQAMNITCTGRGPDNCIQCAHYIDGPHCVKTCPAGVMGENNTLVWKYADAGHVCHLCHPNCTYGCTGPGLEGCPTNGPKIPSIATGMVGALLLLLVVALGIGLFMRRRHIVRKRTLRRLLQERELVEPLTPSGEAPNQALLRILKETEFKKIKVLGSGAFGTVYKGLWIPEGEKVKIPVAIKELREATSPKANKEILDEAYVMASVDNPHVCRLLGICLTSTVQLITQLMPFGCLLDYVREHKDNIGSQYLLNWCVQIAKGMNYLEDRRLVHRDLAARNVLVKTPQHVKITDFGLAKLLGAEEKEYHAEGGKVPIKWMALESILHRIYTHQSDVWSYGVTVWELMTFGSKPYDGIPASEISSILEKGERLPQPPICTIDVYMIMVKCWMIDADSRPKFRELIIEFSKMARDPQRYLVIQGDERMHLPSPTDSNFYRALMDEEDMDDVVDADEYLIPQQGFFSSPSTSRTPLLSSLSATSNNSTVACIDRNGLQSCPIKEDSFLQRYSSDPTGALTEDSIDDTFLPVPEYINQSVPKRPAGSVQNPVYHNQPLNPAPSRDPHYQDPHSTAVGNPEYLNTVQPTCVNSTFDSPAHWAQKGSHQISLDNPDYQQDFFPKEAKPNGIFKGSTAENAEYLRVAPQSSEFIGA
# Dickkopf-related protein 1 (Homo sapiens), sequence (O94907 whole entry, looked up): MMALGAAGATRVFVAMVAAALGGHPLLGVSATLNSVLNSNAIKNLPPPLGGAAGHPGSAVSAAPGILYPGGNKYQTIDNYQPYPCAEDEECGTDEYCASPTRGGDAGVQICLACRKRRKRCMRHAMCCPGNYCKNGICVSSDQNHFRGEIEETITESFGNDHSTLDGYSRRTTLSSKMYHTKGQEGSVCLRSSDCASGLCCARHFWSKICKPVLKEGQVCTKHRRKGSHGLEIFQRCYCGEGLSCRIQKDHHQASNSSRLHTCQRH
# Follistatin-related protein 3 (Homo sapiens), sequence (O95633 whole entry, looked up): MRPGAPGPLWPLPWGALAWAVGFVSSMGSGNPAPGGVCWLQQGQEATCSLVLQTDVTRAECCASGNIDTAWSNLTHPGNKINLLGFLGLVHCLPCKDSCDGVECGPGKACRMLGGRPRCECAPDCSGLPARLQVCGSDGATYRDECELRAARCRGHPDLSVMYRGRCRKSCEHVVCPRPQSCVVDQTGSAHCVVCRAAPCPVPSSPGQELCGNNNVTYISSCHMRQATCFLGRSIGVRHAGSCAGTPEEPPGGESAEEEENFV
# Left-right determination factor 2 (Homo sapiens), sequence (O00292 whole entry, looked up): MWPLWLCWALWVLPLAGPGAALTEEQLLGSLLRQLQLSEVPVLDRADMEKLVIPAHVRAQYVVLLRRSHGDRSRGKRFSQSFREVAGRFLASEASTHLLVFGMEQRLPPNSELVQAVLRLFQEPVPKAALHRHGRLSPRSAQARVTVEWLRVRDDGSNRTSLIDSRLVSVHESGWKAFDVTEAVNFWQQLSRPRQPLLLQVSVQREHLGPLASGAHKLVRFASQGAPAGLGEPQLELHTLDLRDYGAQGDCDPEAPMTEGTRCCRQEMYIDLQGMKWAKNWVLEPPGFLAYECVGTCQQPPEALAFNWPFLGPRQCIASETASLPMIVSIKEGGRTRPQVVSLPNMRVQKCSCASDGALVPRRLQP
Compound,composite z-score [1],composite z-score [2],composite z-score [3],z-score [4],composite z-score [5],composite z-score [6],composite z-score [7],composite z-score [8],composite z-score [9],composite z-score [10],composite z-score [11],z-score [12],composite z-score [13],composite z-score [14],composite z-score [15],composite z-score [16],composite z-score [17],composite z-score [18],composite z-score [19],composite z-score [20]
CCCCCN1CC=CC23O[C@@H]4C=CCOC(=O)[C@@H]4[C@H]2C(=O)N(CCO)[C@@H]3C1=O (stereo not given in full),-0.0015,-0.314,0.634,0.374 (inactive),-0.318,-0.527,-1.17,-1.3,-1.25,0.393,0.673,0.644,-0.397,-0.343,0.595,-0.172,-0.138,-0.305,0.665,-0.514
COC(=O)C(CC#Cc1ccc2c(c1)[C@]1(C(=O)N2)[C@H](c2ccc(O)cc2)N2[C@H](c3ccccc3)[C@H](c3ccccc3)OC(=O)[C@H]2[C@@H]1C(=O)N1CCCCCCC1)C(=O)OC,1.48,2.23,1.22,-0.83 (inactive),0.869,1.32,0.765,1.54,1.22,1.77,1.36,-1.69,0.65,2.75,1.64,0.593,1.03,2.58,3.87,2.18
COC(=O)C1=CC(CCCO)=CC(c2ccc(CN3CCCC3)cc2)N(Cc2cc3c(cc2Br)OCO3)C=C1C(=O)OC (stereo not given),1.16,1.12,0.986,-0.967 (inactive),1.45,0.636,0.19,1.46,0.836,1.13,1.39,-0.803,0.688,1.9,0.795,0.212,0.839,-0.603,1.48,0.853
CC(C)[C@H]1NC(=O)[C@@]23C(=O)N[C@@H](Cc4ccccc4)C2[C@H](C)[C@@]2(C)O[C@H]2C3/C=C/C/C=C\CNC(=O)[C@H](Cc2ccccc2)NC1=O (stereo not given in full),0.205,-0.38,-0.481,0.0723 (inactive),1.37,1.08,0.512,1.44,0.336,1.12,1.33,-0.26,0.736,-0.28,-0.584,-0.158,-0.0553,-0.505,0.512,0.807
Cc1ccccc1C(O)C1C=CC2C(=O)NC(=O)C2N1Nc1ccc(Cl)cc1Cl (stereo not given),1.21,0.629,0.751,0.812 (inactive),0.904,0.332,0.207,0.511,0.0925,1.18,-0.198,-0.595,-0.345,1.95,1.13,-0.0405,0.0796,0.879,1.56,0.0072
CCCNC(=O)[C@@]1(Sc2ccc(C)cc2)CC(=O)N(C(C)C)[C@@H]1c1ccc(CO)cc1I,0.0404,0.832,1.37,-0.0862 (inactive),-0.72,-1.33,-1.71,-1.35,-2.76,0.448,-0.593,-2.03,-1.7,1.31,0.944,-0.178,-0.0553,0.909,0.669,-0.432
C=CC[C@H](OC(=O)Nc1ccc(SC)cc1)c1ccc(OCCO)cc1,0.392,-0.164,0.799,-1.69 (inactive),-0.163,-0.989,-0.634,-0.0191,-0.472,0.138,-0.833,1.34,-0.952,-0.316,0.461,-0.0994,0.0188,1.48,-0.286,0.191
COCCCNC(=O)[C@@]1(Sc2ccc(C)cc2)CC(=O)N(Cc2ccccc2Cl)[C@@H]1c1ccc(CO)cc1I,0.515,0.0057,0.791,-0.529 (inactive),-0.668,-1.05,-1.29,-0.491,-1.12,0.45,-0.747,-1.94,-1.6,-0.434,0.717,-0.28,0.0115,-0.323,-1.36,-0.659
COc1ccc(C#Cc2ccc3c(c2)[C@]2(C(=O)N3)[C@H](C(=O)N3CCCCCCC3)[C@H]3C(=O)O[C@H](c4ccccc4)[C@H](c4ccccc4)N3[C@@H]2c2ccc(O)cc2)cc1,1.57,1.36,0.696,-0.547 (inactive),0.684,1.16,0.427,1.2,0.608,0.85,0.871,-0.764,0.536,1.51,0.426,0.19,0.162,2.3,2.85,1.22
C=C[C@@H](OC)[C@H](OC(=O)Nc1ccc(OC)cc1)c1ccc(OC)c(O)c1,-1.1,-0.259,0.601,-0.657 (inactive),-0.818,-0.465,-0.75,-1.11,-0.642,-0.267,-0.546,0.15,-1.86,-0.56,-0.194,-0.154,-0.367,-0.45,-0.386,-0.382
COC(=O)C(CC#Cc1ccc2c(c1)[C@]1(C(=O)N2)[C@H](C(=O)Nc2nc3ccccc3s2)[C@H]2C(=O)O[C@H](c3ccccc3)[C@H](c3ccccc3)N2[C@@H]1c1ccc(OCCO)cc1)C(=O)OC,0.912,0.277,0.575,-1.25 (inactive),1.15,1.21,0.468,1.19,0.344,0.519,1.39,-1.85,0.768,1.52,0.326,0.189,0.427,1,2.02,1.62

# Reference: PubChem BioAssay
